Source: ChEMBL document CHEMBL3988442, “University of Dundee, Small-Polar-MMV Screening Library” (2021)
Screen size: about 48,000 compounds; about 13,000 (27%) showed an effect of 50% or more. The list shows a part of the results.

system: Wolbachia pipientis; test: Anti-Wolbachia Cell-Based Screen; assay type: functional; parameters: scale not given: in the data most compounds retested in dose-response had high values; conditions: 5 µM

| Compound | Percent Effect [%] |
| --- | --- |
| CC1CN(C(=O)Nc2ccc(Cl)c(C(=O)NC3CC3)c2)CC(C)(C)O1 (stereo not given) | -20.36 |
| CCc1nnc2n1CCN(C(=O)c1ccc3nc(C)c(C)nc3c1)C2 | 6.266 |
| CCCC(C(=O)NC1CCN(S(C)(=O)=O)CC1)c1ccccc1 (stereo not given) | -7.418 |
| CC(C)(C)c1c[nH]c([C@@H]2COCCN2C2CCOCC2)n1 | 1.318 |
| CC(C(=O)NCc1ccc(-n2cncn2)nc1)S(C)(=O)=O (stereo not given) | -11.84 |
| CN(C(=O)c1cc(F)ccc1F)[C@@H]1CC[C@@H](O)[C@@H]1O | 103 |
| COCCOCC(=O)NC(C#N)c1cc(Cl)cc(Cl)c1 (stereo not given) | -3.504 |
| Cc1nc(Cn2cncc(Br)c2=O)no1 | 4.078 |
| O=C(CCn1cncn1)N1C[C@H]2CC[C@@H]1CN(Cc1ccncc1)C2 | 5.769 |
| Cc1cc(CSc2nc(=O)ccn2C(C)C)no1 | -4.933 |
| Cc1cc(C(=O)Nc2ccn(CCCN3CCCC3)n2)c(C)o1 | 100.8 |
| O=C(c1cc2c([nH]c1=O)CCC2)N1CCCC1c1ccccn1 (stereo not given) | -3.505 |
| FC(F)(F)c1[nH]nc2c1CN(Cc1ccccc1)CC2 | -6.07 |
| Cn1nccc1C(=O)N1CCCC1c1ccc(C(=O)N2CCOCC2)s1 (stereo not given) | -16.33 |
| CC(NC(=O)NCCc1ccc(Cl)s1)c1ccccn1 (stereo not given) | 158 |
| Cc1ccc(C(=O)Nc2ccccc2N2CCCC2)n1C | 84.28 |
| O=S1(=O)[C@@H](c2ccccc2)[C@H](CO)CN1C1CC1 | 108.4 |
| O=S(=O)(c1ccc(-c2nc3c([nH]2)CCNC3)cc1)N1CCCC1 | -8.56 |
| Cc1cc(C)n(CC(C)NCCN2CCc3ccccc32)n1 (stereo not given) | 20.38 |
| Cc1noc([C@]23COC[C@H]2CN(S(=O)(=O)N(C)C)C3)n1 | -12.17 |
| CC(=O)N1CCOC2(CCN(C(=O)c3cnoc3C)CC2)C1 | 6.241 |
| CC(c1cccc(-c2ncccc2C#N)c1)N(C)C (stereo not given) | 104.1 |
| CCN1CC2(CCOCC2)c2cc(NS(=O)(=O)CC)ccc21.O=C(O)C(F)(F)F | 93.24 |
| Cc1cc(C)n(Cc2cc(C(=O)N[C@H]3CCCCNC3=O)n[nH]2)n1 | 1.384 |
| CCOc1cc(C)nc(N2CCN(C(=O)c3ccc[nH]3)CC2)n1 | -4.872 |

| Compound | Percent Effect [%] |
| --- | --- |
| CN(C)CCOc1ccccc1N1CCN(C(=O)c2ccoc2)CC1 | -4.916 |
| CS(=O)(=O)N1CCOC2(CCCC2)C1 | -2.404 |
| CN1CCN(CCNC(=O)C(OC2CCCC2)c2ccccc2)CC1 (stereo not given) | -1.077 |
| CCOc1cccc(CCNC(=O)Cc2ccccc2O)n1 | -26.19 |
| CN(C)S(=O)(=O)c1ccc(-c2nc(C#N)c(NC3CC3)o2)o1 | 107.9 |
| CCN1CCC(N[C@@H]2CC[C@@H]2NC(=O)Cc2csc(C)n2)CC1 | 2.853 |
| CCCNC(=O)c1cc2c(s1)CCN2C(=O)c1ccccc1 | 88.89 |
| CN(C)C(=O)Cc1ccccc1NCc1cccc(F)c1F | -19.09 |
| O=S(=O)(CCN1CCOC(Cn2cccn2)C1)C(F)(F)F (stereo not given) | 8.008 |
| CCC(C)(CC(=O)OC)NC(=O)c1ccc2[nH]ccc2c1 (stereo not given) | -0.3166 |
| O=C(NC[C@]12COC[C@H]1CN(Cc1cccc(F)c1)C2)c1ccco1 | 10.17 |
| Cn1cc(CN2CCN(Cc3nccn3C)CC2)cn1 | -17.17 |
| COc1cccc(C2CCN2C(=O)c2cc(C(C)C)on2)c1 (stereo not given) | 21.92 |
| COc1ccc(C)cc1CN(Cc1ncc(C)o1)C1CCN(C)C1 (stereo not given) | 18.81 |
| COC(=O)[C@H]1CN(C(=O)NC(C)C)CCN1C(=O)C1CCCCC1 | -4.407 |
| COc1cc(-c2cc(OC)c(OC)c(OC)c2)ncn1 | 111 |
| COc1cccc(CN(C)C(=O)CN2CCN(CCO)CC2)c1 | -4.711 |
| CC(=O)c1ccc(C(=O)N2CCCCC2c2nc[nH]n2)cc1 (stereo not given) | -8.755 |
| CN(C)C1CCN(C(=O)NCc2ccc(Cn3cncn3)cc2)CC1 | -7.697 |
| COc1ccccc1C(C)(C)NCc1ccco1 | -0.6951 |
| CC1(C)CN(Cc2cc(C3CCCCC3)no2)CC[C@]1(C)O | 3.04 |
| COc1ccc(S(=O)(=O)N2CCn3nc(C)nc3C2)cc1C | -5.027 |
| Cc1nc(CN(C)C2CCN(Cc3c(C)noc3C)C2)no1 (stereo not given) | -3.836 |
| CC(C)CCCNC(=O)Nc1ccc(Cl)c(C(N)=O)c1 | 118.7 |
| CC(C)(C)OC(=O)N1CCCN1C(=O)c1cccc(F)c1F | -1.297 |

| Compound | Percent Effect [%] |
| --- | --- |
| O=C1O[C@@H]2CN(Cc3cc4ccccc4s3)C[C@@H]2N1Cc1ccccn1 | 7.899 |
| CC1CCN(S(=O)(=O)N2CCc3c(c(C(=O)O)nn3CC3CC3)C2)CC1 | -12.69 |
| CNS(=O)(=O)c1ccc(C(=O)NC2CCc3nc(C)cn3C2)o1 (stereo not given) | -2.01 |
| CNc1cncc(C2CCCN2Cc2c[nH]cn2)n1 (stereo not given) | -2.81 |
| Cc1nc(CN2CC[C@H]3[C@@H]2CCC(=O)N3c2cnn(C)c2)cs1.O=C(O)C(F)(F)F | 98.36 |
| N#Cc1ccccc1N1CCCN(CC(=O)Nc2ccc(Cl)cn2)CC1 | -6.971 |
| CNc1ccc(C)cc1C(=O)N[C@H]1C[C@H]2CN(C)CCN2C1 | 9.233 |
| O=C(NC[C@H]1CCCN1)c1cc(COc2cccc(C(F)(F)F)c2)[nH]n1 | -12.79 |
| CC(=O)c1cccc(NC(=O)N2CCCCC2CN2CCCC2=O)c1 (stereo not given) | -4.61 |
| COc1ccccc1OCCN1CCC(N2CCNC2=O)CC1 | -7.605 |
| CCN(CCCN1CCOCC1)C(=O)c1cnn(CC)c1 | -6.092 |
| O=C(COC[C@@]12CCC[C@@H]1CN(C1CCC1)C2)N1CCCC1.O=C(O)C(F)(F)F | 106.1 |
| N#Cc1cc(N2CCC(CS(N)(=O)=O)CC2)c2ccccc2n1 | 3.151 |
| CCc1cc(N2CCC(NCCc3ccc(C)o3)CC2)nc(C)n1 | 97.78 |
| Cc1ncnc2c1CCN(C(=O)CN(C)C)CC2.O=C(O)C(F)(F)F | -6.566 |
| CC(C)(C)CN1Cc2cc3c(cc2NCCC1=O)OCO3 | 93.04 |
| COc1ccc(CNC(=O)N2CCCC(Nc3ccccc3)C2)cn1 (stereo not given) | -13.37 |
| CCN(CC1CCOC1)C(=O)c1ccccc1S(C)(=O)=O (stereo not given) | 84.82 |
| CC1CCN(C(=O)Cn2cc(I)cn2)CC1 | 2.364 |
| CC(=O)N1CCC(=O)N(C2CCCC2)Cc2ccccc21 | 106.7 |
| Cc1nc(CN2CCO[C@H]3CN(C(=O)c4cscn4)C[C@H]32)cs1 | -19.39 |
| O=C(Nc1ccc(-c2cnc(NCCO)nc2)cc1)[C@@H]1CCCCN1 | 129.4 |
| CC(C)OC[C@H]1CCC[C@]12CN(C(=O)C1CCOCC1)CCO2 | 106.2 |
| Cc1cncc(C(=O)NCC2COCc3c(C)nnn3C2)c1 (stereo not given) | -1.908 |
| CSc1nnc(CC2CCN(C(=O)CCc3cccnc3)CC2)n1C | -9.622 |

| Compound | Percent Effect [%] |
| --- | --- |
| Cc1nc(-c2ccc(C(=O)O)cc2)cc(C2CCCN(C(C)C)C2)n1 (stereo not given) | 96.58 |
| O=C(c1n[nH]c2ccccc12)N1CCCC1c1noc(C2CC2)n1 (stereo not given) | -5.823 |
| Cn1ccnc1CN1CCN(CC(O)c2cccc(F)c2)CC1 (stereo not given) | 1.006 |
| Cc1ccccc1N1CCN(C(=O)CSc2ccncc2)CC1=O | -3.872 |
| CS(=O)(=O)NC[C@]12COC[C@H]1CN(C(=O)N1CCCC1)C2 | 88.05 |
| CC[C@H](C)[C@H](N)C(=O)Nc1nc(-c2cnc(N(C)CCO)nc2)cs1 | 103.7 |
| CCOC(=O)c1n[nH]cc1CN1CCOC(Cc2ccc(F)cc2)C1 (stereo not given) | -1.908 |
| CC(C)(C)OC(=O)N1CCCc2ccc(NCc3ccon3)cc21 | -9.372 |
| Cc1cnn(C2CCCN(C(=O)c3cc[nH]n3)C2)c1 (stereo not given) | -3.499 |
| CN(C)C1CCN(C(=O)c2cccc(S(=O)(=O)NCC3(C)COC3)c2)C1 (stereo not given) | 24.95 |
| O=C(c1ccc(C(F)(F)F)cc1)N1C[C@@H](CN2CCCCC2)[C@@H](CO)C1 | -17.56 |
| CS(=O)(=O)N1CCO[C@@H]2CN(C(=O)N3CCOCC3)CC[C@@H]2C1 | 93.86 |
| COc1ccc(CN2C[C@@H]3CN(Cc4ccoc4)C[C@@H]3C2=O)cc1.O=C(O)C(F)(F)F | -0.9609 |
| CCc1ccc2nc(C)cc(C(=O)NC[C@@H]3CCNC[C@H]3O)c2c1 | -0.4588 |
| CCCNC(=O)C(C)NC(=O)Nc1ccccc1SC(F)F (stereo not given) | -20.86 |
| CCc1nc(C(=O)N2CCN(C)CC2C)nn1-c1ccccc1Cl (stereo not given) | 4.953 |
| CCn1nc(C(=O)N2CCCC(n3cncn3)C2)ccc1=O (stereo not given) | -5.268 |
| Cc1cccnc1[C@H](C)Nc1nc(-c2cccnc2)nc2c1CNC2 | -9.004 |
| NCC1CCCN(c2nc(-c3ccccc3)nc3c2CCNCC3)C1 (stereo not given) | -16.76 |
| Cc1ccc(C(=O)N(C)C)cc1NC(=O)COCC1CC1 | -15.5 |
| CCNC(=O)C1CCN(c2nccc(C3CCCC3)n2)C1 (stereo not given) | -5.882 |
| CC(C)[C@H](NC(=O)c1cccc(CCC(C)(C)O)c1)C(N)=O | -12.73 |
| CO[C@@H]1CO[C@@]2(CCCN(C(=O)C3CC=CC3)C2)C1 | 95.67 |
| CC(C)CN1C[C@H]2C[C@H](C(=O)N3CCCC3)[C@@H](C1)O2.O=C(O)C(F)(F)F | 105.1 |
| O=C(C1CCOCC1)N1CCO[C@H]2[C@H](Oc3ccccn3)CC[C@@H]21.O=C(O)C(F)(F)F | -40.04 |
